Assay outcomes from PubChem.
RmlCD inh mix = RmlC and RmlD coupled enzyme inhibitors, primary screen, biochemical, 384-well, compound mixtures, retest; RmlC/RmlD coupled enzyme inhibition, 384-well mixture HTS; inhibition, % at 5.5 µM; actives 0.39% (n = 110,000); AID 1532, 2009; in the data active means inhibition above about 30%, passing the limit was not always enough; inconclusive means no clear call, values can overlap the other calls
HIV RNase H inh-1 = HIV-1 RT RNase H inhibitors, primary screen, biochemical, fluorescence; RT-RNase H RNA/DNA duplex cleavage; inhibition, % at 10 µM; actives 1.9% (n = 65,000); in the data active means inhibition above about 50%
HIV RNase H inh-2 = HIV-1 RT RNase H inhibitors, retest, confirmation, biochemical. shares compounds with HIV RNase H inh-1. Recombinant RT RNase H, fluorescent RNA/DNA duplex cleavage. inhibition, % at 10 µM. actives 39% (n = 1,000). AID 651, 2007; in the data active means inhibition above about 48%; inconclusive means no clear call, values can overlap the other calls
Active calls of the source: *. Shown is part of a subset that was picked to be rich in hits.

Screening O=C(c1cc(-c2ccc(Cl)cc2Cl)on1)N1CCN(C(=O)c2ccco2)CC1 returned RmlCD inh mix 1.1.
Screening CNC(=O)c1ccccc1S(=O)(=O)c1ccccc1C#N returned RmlCD inh mix -7.7.
For COC(=O)c1ccc2c(=O)n(CCC3=CCCCC3)c(SCC(=O)N3CCCC3)nc2c1 the results were HIV RNase H inh-1 15.6.
Screening Cc1cc(NC(=O)CSc2nc3cc4c(cc3c(=O)n2CCc2ccccc2)OCO4)no1 returned RmlCD inh mix 10.8, HIV RNase H inh-1 78.1* and HIV RNase H inh-2 71.0*.
For CC(C)(C)c1ccc(-c2nnc3sc(-c4ccncc4)nn23)cc1 the results were RmlCD inh mix -3.2, HIV RNase H inh-1 94.7* and HIV RNase H inh-2 57.6*.
For C[C@H](NC(=O)CCC1CCC(=O)N1)c1ccccc1 (stereo partly specified) the results were RmlCD inh mix -15.7.
For COC(=O)Cc1c(C)c2ccc(OCC(C)=O)c(C)c2oc1=O the results were RmlCD inh mix 8.1 and HIV RNase H inh-1 -1.2.
`Cc1noc(C)c1CSc1nnc(-c2ccccc2)n1N` gave RmlCD inh mix -7.6.
For Fc1ccc(-c2nn3c(C4COc5ccccc5O4)nnc3s2)cc1 (stereo unspecified) the results were HIV RNase H inh-1 2.5.
For CCOc1ccc(S(=O)(=O)Nc2nc3ccc(OC)cc3s2)cc1 the results were RmlCD inh mix -20.3.
Screening CCOc1cccc(C=Nc2cc(C)cc(C)c2O)c1O returned RmlCD inh mix -6.2, HIV RNase H inh-1 91.3* and HIV RNase H inh-2 73.5*.
Screening O=C(NCc1ccco1)c1cc(-c2ccccc2)nc2ccccc12 returned RmlCD inh mix -13.6.
For COc1ccccc1N1CCN(C(=O)c2ccc(CS(=O)(=O)c3ccccc3OC)o2)CC1 the results were RmlCD inh mix -11.5 and HIV RNase H inh-1 1.4.
CCOC(=O)C[n+]1c(C)ccc2c1CCC2 was read as RmlCD inh mix -10.9.
Screening Nc1nc2ccccc2n1/N=C/c1ccc(Br)cc1 returned RmlCD inh mix -20.4 and HIV RNase H inh-1 -11.7.
`NC(CO)C(=O)NNCc1ccc(O)c(O)c1O` (stereo unspecified) gave RmlCD inh mix -8.1, HIV RNase H inh-1 29.9 and HIV RNase H inh-2 31.8.
`NC12CC3CC(C1)CC(CO)(C3)O2` gave RmlCD inh mix -6.0 and HIV RNase H inh-1 3.2.
For CCn1c(CSc2nc3ccccc3s2)nnc1SCC(=O)c1ccc(O)c(O)c1 the results were RmlCD inh mix -5.6.
Screening CCOc1ccc(-c2nn3c(-c4ccc(OC)cc4)nnc3s2)cc1 returned HIV RNase H inh-1 -0.8.
For CCOc1ccccc1NC(=O)N1CCC(NC(=O)c2ccccc2C)CC1 the results were RmlCD inh mix -15.5 and HIV RNase H inh-1 1.0.
For Cc1ccc(-n2c(N)c(C(=O)N3CCOCC3)sc2=S)cc1 the results were RmlCD inh mix -1.9, HIV RNase H inh-1 94.7* and HIV RNase H inh-2 76.2*.
For O=C(Nc1ccc(N2CCOCC2)cc1)Nc1cnsn1 the results were RmlCD inh mix 5.5, HIV RNase H inh-1 66.8* and HIV RNase H inh-2 20.0.
C[C@H](c1ccccc1)n1nnc(COCc2ccccc2)c1C#CCOCc1ccccc1 was read as RmlCD inh mix 7.1.
`Cc1cc(CN2CCN(CCC#N)CC2)c(O)c(C2(C)CCCCC2)c1` gave RmlCD inh mix 8.0 and HIV RNase H inh-1 -9.5.
`CCCC1COC(Cn2cncn2)(c2ccc(C)cc2)O1` (stereo unspecified) gave RmlCD inh mix -2.7 and HIV RNase H inh-1 -10.8.
`COc1ccc(-n2ncc3c(NCc4ccccn4)ncnc32)cc1` gave RmlCD inh mix 2.8 and HIV RNase H inh-1 -2.0.
Screening COc1nc(-c2ccccc2)ccc1-c1noc(-c2ccccc2)n1 returned RmlCD inh mix -5.0 and HIV RNase H inh-1 0.0.
COCCSc1nnc(NC(=O)C(C)(C)C)s1 was read as RmlCD inh mix -13.7.
For CC(C)Cc1cc(C(=O)Nc2sc3c(c2C#N)CCCC3)no1 the results were RmlCD inh mix 10.2, HIV RNase H inh-1 65.1* and HIV RNase H inh-2 68.3*.
`CC(=O)c1cc(-c2ccccc2)n(CC(=O)N2CCC(N3CCCCC3)CC2)c1C` gave RmlCD inh mix -86.0 and HIV RNase H inh-1 -9.7.
Screening CCCOc1ccc([C@@H]2C3CN(C(=O)OCC)CC=C3C(C#N)=C(N)C2(C#N)C#N)cc1OC (stereo partly specified) returned RmlCD inh mix 9.7, HIV RNase H inh-1 70.4* and HIV RNase H inh-2 19.3.
CCCCc1ccc(CC(=O)O)cc1 was read as RmlCD inh mix -200.3, HIV RNase H inh-1 55.0* and HIV RNase H inh-2 6.0.
Screening COc1ccc(C2(CNC(=O)CCC(=O)O)CCCC2)cc1 returned RmlCD inh mix -7.7 and HIV RNase H inh-1 11.1.
O=C(CSc1nnc(-c2ccco2)c(-c2ccco2)n1)Nc1ccccc1 was read as RmlCD inh mix 8.7, HIV RNase H inh-1 86.5* and HIV RNase H inh-2 37.3.
For COc1ccc(C2/C=C\CN(C(=O)C3CCCC3)CC(=O)N2Cc2ccc(F)cc2)cc1 (stereo unspecified) the results were RmlCD inh mix -7.9.
`CCSCc1nnc(SCC(=O)c2ccc(OC)cc2)n1C` gave RmlCD inh mix -7.7 and HIV RNase H inh-1 14.0.
For O=C(c1ccccc1Sc1cccc2ccccc12)N1CCOCC1 the results were RmlCD inh mix -12.1.
Cc1ccc(CNc2ccc(O)cc2)cc1 was read as HIV RNase H inh-1 57.1* and HIV RNase H inh-2 3.5.
`CCCC(C(=O)NC1CCCC1)N(CCCN1CCOCC1)C(=O)c1snc(C(N)=O)c1N` (stereo unspecified) gave RmlCD inh mix 8.6 and HIV RNase H inh-1 -26.8.
For Cc1cccn2c(=O)c3cc(C(=O)N4CCN(C(=O)c5ccco5)CC4)n(C)c3nc12 the results were HIV RNase H inh-1 -4.8.
O=C(C1=C[C@H](C2CC2)C[C@H](OCCCCO)O1)N1CCOCC1 was read as RmlCD inh mix -7.5.
Screening CCCNS(=O)(=O)c1cccc(C(=O)NC2CCCc3ccccc32)c1 (stereo unspecified) returned RmlCD inh mix -1.8.
For NS(=O)(=O)c1ccc(NC(=O)c2ccccc2C(=O)N2CCCCC2)cc1 the results were RmlCD inh mix 3.5, HIV RNase H inh-1 75.7* and HIV RNase H inh-2 14.3.
Cc1ccc2c(c1)c(CC(=O)Nc1ccc(F)cc1)c(C(=O)O)n2C was read as RmlCD inh mix -7.0.
For COc1ccc2c(c1)S/C(=C\C(=O)c1ccncc1)N2C the results were RmlCD inh mix -8.6, HIV RNase H inh-1 66.6* and HIV RNase H inh-2 19.3.
Screening COc1ccc(C(=O)Nc2ccccc2C(=O)NC(C(=O)NCc2ccco2)C(C)C)cc1 (stereo unspecified) returned RmlCD inh mix 9.2, HIV RNase H inh-1 82.4* and HIV RNase H inh-2 7.5.
`Cc1ccc(C)n1-c1sc2c(c1C#N)CCCC2` gave RmlCD inh mix 27.3.
For Oc1cc2c(cc1O)C1c3ccc(O)c(O)c3OCC1(O)C2 (stereo unspecified) the results were RmlCD inh mix -8.6.
Cc1c(NC(=O)c2cc(CC(C)C)on2)c(=O)n(-c2ccccc2)n1C was read as RmlCD inh mix 4.7.
